From PubChem BioAssay (NCI)
Compounds without any hit were thinned out: in the full panel of roughly 83,000, 20% have a hit.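 Method: cells in 96-well plates; compound added at one concentration; 48 h incubation; percent growth measured; values under 10 scored active.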 Active and inactive are the calls of the source.

Legend:
Assay in all cases: NCI-60 one-dose screen, 48 h (100 = growth as untreated, 0 = no growth, -100 = all killed)
Settings in all cases: 10 µM
DU-145 prostate = tested on: DU-145 prostate
K-562 leukemia = tested on: K-562 leukemia
MALME-3M melanoma = tested on: MALME-3M melanoma
MDA-MB-231 breast = tested on: MDA-MB-231 breast
RXF 393 renal = tested on: RXF 393 renal
SF-268 CNS = tested on: SF-268 CNS
SF-295 CNS = tested on: SF-295 CNS
SF-539 CNS = tested on: SF-539 CNS
UACC-257 melanoma = tested on: UACC-257 melanoma
M14 melanoma = tested on: M14 melanoma

Measured: growth

CN1CCN(c2nc(-c3cccnc3)nc3sc4c(c23)CCCCCC4)CC1
inactive: DU-145 prostate 98.9% | K-562 leukemia 13.6% | MALME-3M melanoma 106% | MDA-MB-231 breast 78.9% | RXF 393 renal 79.4% | SF-268 CNS 80.3% | SF-295 CNS 75.6% | SF-539 CNS 93.3% | UACC-257 melanoma 102% | M14 melanoma 101%

COc1cc(-c2nc3ccc(C)cc3[nH]2)ccc1OCC(=O)N=Nc1c(O)[nH]c2ccccc12
inactive: UACC-257 melanoma 13.8%
active: DU-145 prostate 2.84% | K-562 leukemia -62.9% | MALME-3M melanoma -68.8% | MDA-MB-231 breast -81.2% | RXF 393 renal -9.89% | SF-268 CNS -35.6% | SF-295 CNS -52.8% | SF-539 CNS -88.5% | M14 melanoma -72.8%

COc1ccc(C(C)=O)cc1N1C(=O)C2C(C1=O)C1(c3ccccc3)C(=O)C2(c2ccccc2)C(c2ccc(C)cc2)=C1c1ccc(C)cc1 (stereo not given)
active: RXF 393 renal -4.28% | SF-295 CNS 1.18% | M14 melanoma -28.1%
inactive: DU-145 prostate 19.1% | K-562 leukemia 11.7% | MALME-3M melanoma 17% | MDA-MB-231 breast 12.3% | SF-268 CNS 13.8% | SF-539 CNS 11.4% | UACC-257 melanoma 16.2%

N/C(=N\O)c1cn(C2OC(CO)C(O)C2O)c2ncnc(N)c12 (stereo not given)
active: DU-145 prostate 0.144% | K-562 leukemia 7.52% | MALME-3M melanoma -78.3% | MDA-MB-231 breast 5.86% | RXF 393 renal -9.98% | SF-268 CNS 9.34% | SF-295 CNS -16.7% | SF-539 CNS 1.24% | UACC-257 melanoma -23.8% | M14 melanoma -28.3%

CC(C)c1[nH]nc2c(NCc3ccc(-c4ccccn4)cc3)nc(SCCN)nc12
active: DU-145 prostate 5.83% | K-562 leukemia 3.89% | MALME-3M melanoma -41.3% | MDA-MB-231 breast 5.07% | RXF 393 renal -71.4% | SF-268 CNS -0.883% | SF-295 CNS 4.57% | SF-539 CNS -54.4% | UACC-257 melanoma 1.34% | M14 melanoma -43.1%

CCc1ccc(-c2nnc(COc3ccc(-c4nc5ccccc5[nH]4)cc3OC)o2)cc1
active: SF-539 CNS 6.55%
inactive: DU-145 prostate 48.1% | K-562 leukemia 33% | MALME-3M melanoma 47.6% | MDA-MB-231 breast 10.5% | RXF 393 renal 68.7% | SF-268 CNS 52.8% | SF-295 CNS 79.3% | UACC-257 melanoma 88.7% | M14 melanoma 56.5%

COc1cccc2c1O/C(=C\c1ccc([N+](=O)[O-])s1)C2=O
inactive: DU-145 prostate 80.4% | MALME-3M melanoma 88.6% | MDA-MB-231 breast 55.4% | RXF 393 renal 25.7% | SF-268 CNS 12.5% | SF-295 CNS 97.2% | SF-539 CNS 55.7% | UACC-257 melanoma 65.2% | M14 melanoma 48.1%
active: K-562 leukemia 8.38%

CCOC(=O)CSC(=S)SCC(=O)OCC
inactive: DU-145 prostate 107% | K-562 leukemia 95.6% | MALME-3M melanoma 98% | MDA-MB-231 breast 118% | RXF 393 renal 109% | SF-268 CNS 113% | SF-295 CNS 103% | SF-539 CNS 94.1% | UACC-257 melanoma 82.8% | M14 melanoma 97.9%

COC(=O)C1(C(=O)OC)C2C(=O)C3C(C21)C3(C(=O)OC(C)(C)C)C(=O)OC(C)(C)C (stereo not given)
inactive: DU-145 prostate 118% | K-562 leukemia 103% | MALME-3M melanoma 115% | MDA-MB-231 breast 121% | RXF 393 renal 105% | SF-268 CNS 111% | SF-295 CNS 103% | SF-539 CNS 115% | UACC-257 melanoma 107% | M14 melanoma 104%

c1ccc(CC(NCCNC(Cc2ccccc2)c2ccccc2)c2ccccc2)cc1 (stereo not given)
inactive: DU-145 prostate 15.7% | SF-268 CNS 43.1% | SF-539 CNS 32.3% | UACC-257 melanoma 48.5%
active: K-562 leukemia -25.7% | MALME-3M melanoma -22.5% | MDA-MB-231 breast 7.83% | RXF 393 renal -8.13% | SF-295 CNS 2.14% | M14 melanoma 2.08%

NC(N)=NS(=O)(=O)c1ccc(Nc2ccc3nnc(-c4ccncc4)n3n2)cc1
inactive: DU-145 prostate 111% | K-562 leukemia 95.3% | MALME-3M melanoma 98.1% | MDA-MB-231 breast 102% | RXF 393 renal 106% | SF-268 CNS 102% | SF-295 CNS 116% | SF-539 CNS 100% | UACC-257 melanoma 127% | M14 melanoma 105%

COc1cc(-c2cc(/C=C/C(C)=O)[nH]n2)cc(OC)c1OC
inactive: DU-145 prostate 77% | K-562 leukemia 46.6% | MALME-3M melanoma 67.5% | MDA-MB-231 breast 78.8% | RXF 393 renal 89.4% | SF-268 CNS 82.4% | SF-295 CNS 76% | SF-539 CNS 93.4% | UACC-257 melanoma 79.9% | M14 melanoma 84.9%

CCCCC(CC#N)(CCC)CCC
inactive: DU-145 prostate 108% | K-562 leukemia 101% | MALME-3M melanoma 82.7% | MDA-MB-231 breast 126% | RXF 393 renal 126% | SF-268 CNS 101% | SF-295 CNS 96.7% | SF-539 CNS 100% | UACC-257 melanoma 110% | M14 melanoma 97.4%

c1ccc(C2CCCCC2)c(OCCCCCN2CCNCC2)c1
active: K-562 leukemia -13.1% | M14 melanoma -66.5%
inactive: DU-145 prostate 72.8% | MALME-3M melanoma 43% | MDA-MB-231 breast 15.9% | RXF 393 renal 36.4% | SF-268 CNS 70.7% | SF-295 CNS 63.5% | SF-539 CNS 68.7% | UACC-257 melanoma 19.9%

CN1/C(=C\C(I)C(I)C2=[N+](C)c3ccccc3C2(C)C)C(C)(C)c2ccccc21 (stereo not given)
inactive: DU-145 prostate 25.2% | MALME-3M melanoma 10.9% | MDA-MB-231 breast 12.2% | RXF 393 renal 36.3% | SF-268 CNS 24% | SF-539 CNS 18.6% | M14 melanoma 20.3%
active: K-562 leukemia 7.4% | SF-295 CNS -18.2% | UACC-257 melanoma -11.8%

CC(C)(C)c1ccc(OCCCCCCN2CCNCC2)cc1
inactive: DU-145 prostate 86.2% | MALME-3M melanoma 60.6% | MDA-MB-231 breast 36.4% | RXF 393 renal 46.2% | SF-268 CNS 78.2% | SF-295 CNS 57.7% | SF-539 CNS 68.9% | UACC-257 melanoma 93.6% | M14 melanoma 22.6%
active: K-562 leukemia 0.864%

O=C1CC[C@@H](C(=O)N[C@H]2CSSC[C@@H](C(=O)NCCc3ccccc3)NC(=O)[C@H](Cc3ccccc3)NC(=O)[C@@H]3CCCN3C(=O)[C@@H]3CCCN3C2=O)N1
inactive: DU-145 prostate 110% | K-562 leukemia 90.6% | MALME-3M melanoma 110% | MDA-MB-231 breast 90.1% | RXF 393 renal 103% | SF-268 CNS 106% | SF-295 CNS 98.8% | SF-539 CNS 94.2% | UACC-257 melanoma 99.1% | M14 melanoma 97.8%

COc1ccccc1S(=O)(=O)Nc1ccc2c(c1)CN(C)C(=O)N2
active: SF-295 CNS 5.34%
inactive: DU-145 prostate 77.8% | K-562 leukemia 28.6% | MALME-3M melanoma 32.2% | MDA-MB-231 breast 54.7% | RXF 393 renal 73.3% | SF-268 CNS 72.9% | SF-539 CNS 50.1% | UACC-257 melanoma 33.8% | M14 melanoma 47.8%

COc1ccc(CSc2nc3cc(OC)c(OC)cc3c(=O)n2-c2ccc(OC)cc2OC)cc1
inactive: DU-145 prostate 97.7% | K-562 leukemia 87.1% | MALME-3M melanoma 82.6% | MDA-MB-231 breast 75.4% | RXF 393 renal 75.5% | SF-268 CNS 86.4% | SF-295 CNS 89.6% | SF-539 CNS 96.8% | UACC-257 melanoma 93.4% | M14 melanoma 97%

COc1ccc(C2CC(c3ccc(-c4ccccc4)cc3)=NN2c2ccc(S(N)(=O)=O)cc2)cc1 (stereo not given)
inactive: DU-145 prostate 83.2% | K-562 leukemia 52.7% | MALME-3M melanoma 95.8% | MDA-MB-231 breast 69.6% | RXF 393 renal 73.3% | SF-268 CNS 68% | SF-295 CNS 86.5% | SF-539 CNS 98.7% | UACC-257 melanoma 82.7% | M14 melanoma 89.6%

O=C(Nc1cccc(-c2nc3ccccc3[nH]2)c1)c1cccc(NC(=O)c2ccco2)c1
active: K-562 leukemia 2.96% | UACC-257 melanoma -20.2% | M14 melanoma 3.76%
inactive: DU-145 prostate 103% | MALME-3M melanoma 73.9% | MDA-MB-231 breast 34.6% | RXF 393 renal 67.6% | SF-268 CNS 75.7% | SF-295 CNS 80.3% | SF-539 CNS 64.9%

CNC(=O)c1cc(Oc2ccc(NC(=O)Nc3ccc(Cl)c(OC4CCCCC4)c3)c(F)c2)ccn1
inactive: DU-145 prostate 65.6% | K-562 leukemia 17.1% | MALME-3M melanoma 69% | MDA-MB-231 breast 68.7% | RXF 393 renal 79.4% | SF-268 CNS 61% | SF-295 CNS 20.5% | SF-539 CNS 59.9% | UACC-257 melanoma 23.3% | M14 melanoma 40%

CC(C)/C=N/NC(N)=S
inactive: DU-145 prostate 95.3% | K-562 leukemia 47.3% | MALME-3M melanoma 80.3% | MDA-MB-231 breast 86.2% | RXF 393 renal 106% | SF-268 CNS 99.9% | SF-295 CNS 90.5% | SF-539 CNS 102% | UACC-257 melanoma 40.5% | M14 melanoma 84.4%

COc1ccc(-c2[nH]ncc2-c2cc(OC)c(OC)c(OC)c2)cc1
inactive: MALME-3M melanoma 57.2% | SF-268 CNS 16% | UACC-257 melanoma 42.6%
active: DU-145 prostate -23.9% | K-562 leukemia 6.11% | MDA-MB-231 breast 4.38% | RXF 393 renal 0.469% | SF-295 CNS -1.07% | SF-539 CNS -28.1% | M14 melanoma 4.51%

CCCCCCCCCCCCCCCCCBr
inactive: DU-145 prostate 113% | K-562 leukemia 97.4% | MALME-3M melanoma 108% | MDA-MB-231 breast 112% | RXF 393 renal 109% | SF-268 CNS 109% | SF-295 CNS 97% | SF-539 CNS 99.5% | UACC-257 melanoma 102% | M14 melanoma 109%

CCOc1ccc2c(c1)CC[C@@H]1[C@@H]2CC[C@]2(C)[C@@H](O)[C@@H](O)C[C@@H]12
inactive: DU-145 prostate 108% | K-562 leukemia 91.8% | MALME-3M melanoma 91.4% | MDA-MB-231 breast 109% | RXF 393 renal 95.9% | SF-268 CNS 103% | SF-295 CNS 100% | SF-539 CNS 103% | UACC-257 melanoma 95.4% | M14 melanoma 108%

COc1ccc(-n2nnc3c(sc4ccccc43)c2=O)cc1
inactive: DU-145 prostate 60.2% | K-562 leukemia 91.5% | MALME-3M melanoma 80.6% | MDA-MB-231 breast 53.8% | RXF 393 renal 45% | SF-268 CNS 53.1% | SF-295 CNS 42.3% | SF-539 CNS 54.7% | UACC-257 melanoma 80.8% | M14 melanoma 86.5%

COc1ccc(C(=O)/C=C/c2cc(-c3ccc4c(c3)OCO4)n[nH]2)cc1OC
inactive: DU-145 prostate 39.7% | K-562 leukemia 23.8% | MALME-3M melanoma 94.4% | MDA-MB-231 breast 58.3% | RXF 393 renal 38.6% | SF-268 CNS 45.4% | SF-295 CNS 53.4% | SF-539 CNS 42.2% | UACC-257 melanoma 109% | M14 melanoma 91.6%
